Compounds with a hit are over-represented: about 6.7% of the library has one in this group of screens.
T cruzi growth-1: T. cruzi proliferation inhibition; T. cruzi beta-gal in NIH3T3, GalScreen luminescence, 90 h; inhibition, % at 8.34 µM; 77,000 tested, 5.9% active;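 active means mean inhibition above about 93%, with at least 55% of replicates each passing it, limit read from the data, passing the limit was not always enough; inconclusive means only one of those two conditions holds; inactive means neither condition holds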
Pf Dd2 inh: P. falciparum Dd2 growth inhibition; 94,000 tested, 2.3% active; activity change, % at 10 µM; SYBR Green, 72 h; hits give low values; AID 1159554; in the data active means activity change below about -80%; inconclusive means no clear call, values can overlap the other calls
C diff HTS: blocks growth of Clostridium difficile; Clostridium difficile clinical isolate growth, OD600, 24 h; hits give low values; growth activity, negative = inhibition, % at 16 µg/mL (by protocol); 86,000 tested, 0.25% active; AID 1259249;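 active means mean growth activity at or below -80% and every replicate also at or below -80%; inconclusive means mean at or below -80% but some replicate above -80%; inactive means mean growth activity above -80%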;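 further: 0% = DMSO wells and -100% = levofloxacin 16 µg/mL wells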
T cruzi growth-2: Trypanosoma cruzi proliferation inhibition; inhibition, % at 8.35 µM; shares compounds with T cruzi growth-1; 5,600 tested, 72% active; T. cruzi beta-gal in NIH3T3, GalScreen luminescence, 90 h;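 active means mean replicate inhibition above about 95% and at least 55% of replicates individually reaching it, limit read from the data; inconclusive means only one of the two criteria is met; inactive means neither criterion is met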
T cruzi growth-3: blocks T. cruzi growth in NIH3T3 host cells. T. cruzi beta-gal in NIH3T3, GalScreen luminescence, 90 h. shares compounds with T cruzi growth-1. 5,600 tested, 21% active. inhibition, % at 2.09 µM;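 active means mean inhibition above about 95%, with at least 55% of replicates also reaching it, limit read from the data; inconclusive means meets just one of the two conditions; inactive means meets neither condition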;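 further: plate controls were neutral control median for no effect and positive control median for full effect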
3T3 cytotox: NIH/3T3 (mouse) viability loss; shares compounds with T cruzi growth-1; cytotoxicity (signal decrease), % at 8.35 µM; 5,600 tested, 14% active; NIH/3T3 viability, CellTiter-Glo ATP luminescence, 90 h;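 active means mean signal decrease across replicates above about 35% based on untreated-well scatter, with enough replicates individually passing, limit read from the data; inconclusive means no rule stated though some were filed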;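 further: 0% = median of neutral control wells and 100% = median of positive control wells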
NIH3T3 tox 2: NIH/3T3 (mouse) viability loss; shares compounds with T cruzi growth-1; NIH/3T3 viability, CellTiter-Glo ATP luminescence, 90 h; inhibition, % at 24.9 µM; 5,600 tested, 56% active;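 active means mean loss of cell viability signal at or above a set limit, and enough replicates individually reaching it; inconclusive means meets only the mean limit or only the replicate share; inactive means meets neither condition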;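 further: 0% = median of neutral control wells and 100% = median of positive control wells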
Numbers without * were called inactive; ? = inconclusive; / = no result shown.

SMILES | T cruzi growth-1 | Pf Dd2 inh | C diff HTS | T cruzi growth-2 | T cruzi growth-3 | 3T3 cytotox | NIH3T3 tox 2
C[C@H](CO)N1C[C@H](C)[C@H](CN(C)Cc2ccc3cccnc3c2)OCc2cnnn2CCCC1=O | 111* | 2 | 1 | -24 | -94 | -3 | 4
CN1c2ccc(-c3ccc(C#N)cc3)cc2[C@@H]2[C@@H](CCN2C(=O)Nc2ccccc2F)[C@@H]1CO | 84 | 15 | -12 | / | / | / | /
CO[C@H]1CN(C)C(=O)c2cc(NC(=O)c3ccc(F)cc3)ccc2OC[C@@H](C)N(C(=O)CN(C)C)C[C@@H]1C | -103 | 25 | -2 | / | / | / | /
C[C@H](NC(=O)C[C@@H]1CC[C@@H](NC(=O)C2CCOCC2)[C@H](CO)O1)c1ccccc1 | 53 | -5 | 0 | / | / | / | /
COc1ccc(S(=O)(=O)Nc2cccc3c2O[C@H](CN(C)Cc2ccc(C(=O)Nc4ccccc4N)cc2)[C@@H](C)CN([C@H](C)CO)C3=O)cc1 | 84 | -31 | -3 | / | / | / | /
C[C@H](CO)N1C[C@H](C)[C@H](CN(C)Cc2ccccc2)Oc2cc(C#CC(C)(C)O)ccc2S1(=O)=O | 60 | -16 | -5 | / | / | / | /
C[C@H]1CN([C@@H](C)CO)C(=O)c2cc(NC(=O)NC3CCCCC3)ccc2O[C@@H]1CN(C)Cc1ccc(-c2ccccc2)cc1 | -75 | -1 | 8 | / | / | / | /
COc1ccc(CN(C)C[C@@H]2Oc3ccc(NC(=O)CCN4CCOCC4)cc3CC(=O)N([C@@H](C)CO)C[C@@H]2C)cc1 | 18 | 14 | 1 | / | / | / | /
O=C(Nc1ccccc1)N1C[C@@H]2[C@H](c3ccccc31)[C@@H](CO)N2Cc1ccc(F)cc1 | 54 | -10 | 14 | / | / | / | /
C[C@H]1CCCCO[C@H](CN(C)Cc2ccncc2)[C@@H](C)CN([C@@H](C)CO)C(=O)c2cc(NC(=O)Nc3ccc(C(F)(F)F)cc3)ccc2O1 | 99* | 14 | 6 | 100* | 93 | 22 | 83*
COc1ccc(NC(=O)Nc2ccc3c(c2)C(=O)N([C@@H](C)CO)C[C@H](C)[C@@H](CN(C)Cc2ccc(Cl)c(Cl)c2)OCCCC[C@@H](C)O3)cc1 | 126* | -87* | 0 | 102* | 114* | -5 | 28
CCC(=O)N1CC[C@@H]2[C@H]1c1cc(-c3cccc(OC)c3)ccc1N(C)[C@H]2CO | 90 | -5 | 4 | / | / | / | /
O=C(Nc1ccc(C(F)(F)F)cc1)N[C@H]1CC[C@@H](CCNC(=O)c2ccccc2F)O[C@H]1CO | 139* | -22 | 2 | 45 | 31 | -14 | -4
O=C(CCN1CCCCC1)NCC[C@@H]1CC[C@H](NC(=O)C2CCOCC2)[C@H](CO)O1 | 35 | -3 | -1 | / | / | / | /
O=C(C[C@@H]1C[C@@H]2c3cc(NC(=O)Nc4ccc(C(F)(F)F)cc4)ccc3O[C@@H]2[C@H](CO)O1)NCc1cc(F)ccc1F | 37 | -21 | -15 | / | / | / | /
CC(C)NC(=O)Nc1ccc2c(c1)C(=O)N([C@H](C)CO)C[C@H](C)[C@@H](CN(C)S(=O)(=O)c1cn(C)cn1)OCCCC[C@@H](C)O2 | -39 | 36 | -2 | / | / | / | /
CCC(=O)Nc1ccc2c(c1)C(=O)N(C)C[C@@H](OC)[C@H](C)CN(Cc1ccccn1)[C@@H](C)CO2 | -33 | -1 | / | / | / | / | /
CN1C(=O)c2cc(NC(=O)c3ccccc3)ccc2OC[C@@H]2O[C@H](CC(=O)NC3CCCC3)CC[C@H]21 | 8 | -23 | -5 | / | / | / | /
COc1ccc(NC(=O)N(C)C[C@@H]2OCCCC[C@H](C)Oc3ccc(NC(=O)Nc4ccc(C(F)(F)F)cc4)cc3C(=O)N([C@@H](C)CO)C[C@H]2C)cc1 | 97* | 62 | 11 | 111* | ? | -21 | ?
O=C(C[C@@H]1C=C[C@H](NC(=O)c2ccccc2)[C@@H](CO)O1)NCCc1ccncc1 | -57 | 2 | -2 | / | / | / | /
CCCC(=O)N1CC2(C1)CN(Cc1nccs1)[C@@H](CO)c1[nH]c3cc(OC)ccc3c12 | / | -55 | -3 | / | / | / | /
CO[C@H]1CN(C)C(=O)c2cc(NC(=O)C3CCOCC3)ccc2OC[C@H](C)N(C(C)=O)C[C@@H]1C | -25 | -49 | / | / | / | / | /
C[C@H]1CN([C@@H](C)CO)C(=O)c2cc(-c3cccc(C#N)c3)cnc2O[C@@H]1CN(C)Cc1ccccc1 | -1 | -7 | -5 | / | / | / | /
C[C@H]1CN([C@@H](C)CO)C(=O)c2cc(NC(=O)Nc3ccc(C(F)(F)F)cc3)ccc2O[C@@H]1CN(C)S(=O)(=O)c1cccs1 | 90 | -8 | -6 | / | / | / | /
Cc1ccccc1S(=O)(=O)N1CC[C@@H]2[C@H]1c1cc(-c3cccc(C#N)c3)ccc1N[C@@H]2CO | 24 | 4 | 1 | / | / | / | /
SMILES | T cruzi growth-1 | Pf Dd2 inh | C diff HTS | T cruzi growth-2 | T cruzi growth-3 | 3T3 cytotox | NIH3T3 tox 2
C[C@H]1CN([C@@H](C)CO)S(=O)(=O)c2ccc(C#Cc3ccc(F)cc3)cc2O[C@@H]1CN(C)S(=O)(=O)c1ccc(F)cc1 | ? | -50 | -2 | 95* | 113* | 33 | 68*
CCC(=O)N(C)C[C@@H]1Oc2cc(C#CCC3CCCC3)ccc2S(=O)(=O)N([C@@H](C)CO)C[C@@H]1C | 97* | -57 | -18 | ? | 88 | 19 | 104*
C[C@@H]1CN([C@H](C)CO)C(=O)c2cc(C3=CCCC3)cnc2O[C@@H]1CN(C)C(=O)Nc1ccc(C(F)(F)F)cc1 | 111* | -4 | 21 | 107* | 84 | ? | 104*
Cc1ccccc1-c1ccc([C@H]2[C@@H](CO)N3CCCCN(C(=O)Nc4cccc(F)c4)C[C@@H]23)cc1 | 87 | 23 | 10 | / | / | / | /
C[C@@H]1CCCCO[C@@H](CN(C)S(=O)(=O)c2cccs2)[C@H](C)CN([C@@H](C)CO)C(=O)c2cc(NC(=O)NC3CCCCC3)ccc2O1 | 93 | -45 | 24 | / | / | / | /
C[C@H]1CN([C@@H](C)CO)C(=O)c2ccccc2-c2ccccc2CO[C@H]1CN(C)Cc1cccc(F)c1 | 75 | -29 | 2 | / | / | / | /
CNC[C@H]1Oc2ncc(C#CCC3CCCC3)cc2C(=O)N([C@H](C)CO)C[C@H]1C | ? | -45 | 6 | 108* | 92 | 11 | 106*
O=C(Cc1ccncc1)N1CC[C@@H]2[C@H](CO)Nc3ccc(-c4ccccc4F)cc3[C@@H]21 | 112* | -63 | -2 | 107* | 69 | 17 | ?
C[C@H](CO)N1C[C@H](C)[C@@H](CN(C)S(=O)(=O)c2ccc(F)cc2)OCCCC[C@H](C)Oc2ccc(NS(=O)(=O)c3cccs3)cc2C1=O | 49 | -53 | -6 | / | / | / | /
N#Cc1cccc(-c2ccc(C3[C@H]4CNC[C@@H]3N4Cc3cc(F)ccc3F)cc2)c1 (some centres undefined) | / | -68 | 24 | / | / | / | /
Cn1cnc(CCNC(=O)C[C@@H]2CC[C@H]3[C@@H](COC[C@@H](O)CN3C(=O)Nc3ccc(C(F)(F)F)cc3)O2)c1 | 107* | -15 | 31 | -33 | 5 | 6 | 15
COC(=O)[C@@H]1[C@@H](CO)[C@@H]2Cn3c(ccc(-c4ccccc4)c3=O)[C@@H]2N1Cc1cccc(F)c1 | ? | -12 | 9 | 26 | -17 | -8 | -1
Cc1ccc(S(=O)(=O)N(C)C[C@H]2OCCCC[C@@H](C)Oc3ccc(NC(=O)Nc4cccc5ccccc45)cc3C(=O)N([C@H](C)CO)C[C@@H]2C)cc1 | / | -39 | -1 | / | / | / | /

From PubChem
